Only some compounds are listed: those with a hit (about 2.9% of all), similar ones and a draw of the others.
PAFAH2 inh: PAFAH2 (human) inhibition | Q99487 | recombinant PAFAH2, FP-rhodamine activity probe, fluorescence polarization | inhibition, % at 3.39 µM | 340,000 tested, 0.99% active;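 active = inhibition above the mean over all tested compounds plus 3 SD, cut at about 30% in these data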;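 also: inhibitors block probe labeling of enzyme so polarization drops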
PAFAH1B2 inh: PAFAH1B2 (human) inhibition; P68402; recombinant PAFAH1B2, FP-rhodamine activity probe, fluorescence polarization; inhibition, % at 3.39 µM; 340,000 tested, 1.2% active; AID 492953;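 active = inhibition above the mean of all tested compounds plus 3 SD, cut at about 24% in these data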
Target sequence (P68402 whole entry, looked up): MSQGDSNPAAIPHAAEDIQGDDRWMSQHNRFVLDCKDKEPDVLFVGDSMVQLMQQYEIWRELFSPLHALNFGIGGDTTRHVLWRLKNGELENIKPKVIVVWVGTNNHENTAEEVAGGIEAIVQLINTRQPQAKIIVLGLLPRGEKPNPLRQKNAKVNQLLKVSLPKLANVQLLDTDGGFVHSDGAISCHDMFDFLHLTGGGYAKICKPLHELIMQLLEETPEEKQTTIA
PME-1 primary: PME-1 (human) inhibition; recombinant PME-1, FP-Rh probe fluorescence polarization; AID 2130; 320,000 tested, 0.53% active; inhibition, % at 5.9 µM; Q9Y570;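 active = inhibition above the campaign mean of all compounds plus 3 SD, cut at about 26% in these data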;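 also: competitive labeling of PME-1 active site by serine hydrolase directed probe; inhibitors block probe labeling so polarization falls and inhibition rises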
Fam108B inh: blocks mouse Fam108B hydrolase in RBBP9 counter-screen; recombinant Fam108B, FP-Rh probe fluorescence polarization; inhibition, % at 9.51 µM; 300,000 tested, 0.33% active; AID 1947;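 active = inhibition above the screen mean inhibition plus 3 SD, computed separately per campaign, cut at about 18% in these data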;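 also: inhibitors lower polarization as less probe binds the enzyme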
pPAFAH FP inh: pPAFAH (human) enzyme inhibition | 330,000 tested, 1.5% active | Q13093 | recombinant pPAFAH, FP-rhodamine probe fluorescence polarization | inhibition, % at 3.39 µM;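 active = inhibition above the mean inhibition across the screen plus 3 SD, cut at about 25% in these data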;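 also: inhibitors block binding of the rhodamine activity-based probe so polarization drops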
PAFAH1B3 inh: blocks human PAF acetylhydrolase 1B catalytic subunit 3; recombinant PAFAH1B3, FP-rhodamine probe, fluorescence polarization; inhibition, % at 3.39 µM; 340,000 tested, 0.28% active; AID 492972;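 active = inhibition above the screen-wide average of all tested compounds plus 3 SD, cut at about 25% in these data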
Target sequence (Q15102 whole entry, looked up): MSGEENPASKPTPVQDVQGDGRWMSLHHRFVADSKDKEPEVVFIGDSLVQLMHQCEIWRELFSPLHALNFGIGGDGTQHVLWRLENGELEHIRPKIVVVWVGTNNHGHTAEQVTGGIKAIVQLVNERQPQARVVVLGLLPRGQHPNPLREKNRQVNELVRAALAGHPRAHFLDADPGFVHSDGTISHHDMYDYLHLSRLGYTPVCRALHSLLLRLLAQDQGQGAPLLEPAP
PAFAH2 FP conf: PAFAH2 (human) inhibition, confirmed; AID 493030; recombinant PAFAH2, FP-rhodamine activity probe, fluorescence polarization; shares compounds with PAFAH2 inh; 2,300 tested, 65% active; inhibition, % at 3.39 µM;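 active = mean inhibition over three repeats above a set limit taken from the earlier primary screen, cut at about 30% in these data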;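 also: inhibitor blocks binding of rhodamine activity probe so polarization falls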
Hits are given with their value.

Results for CCOc1cc(C(=O)OCC(=O)Nc2ncc(Cl)c(C)c2Cl)ccc1OCC(=O)N1CCOCC1 ?
PAFAH2 inh: 55; PAFAH1B2 inh: inactive; PME-1 primary: inactive; Fam108B inh: inactive; pPAFAH FP inh: inactive; PAFAH1B3 inh: inactive; PAFAH2 FP conf: 54

Results for O=C(O)CCC(=O)N(Cc1ccco1)C1CC(=O)N(c2ccccc2)C1=O (stereo unspecified) ?
PAFAH2 inh: inactive; PAFAH1B2 inh: inactive; PME-1 primary: inactive; Fam108B inh: inactive; pPAFAH FP inh: inactive; PAFAH1B3 inh: inactive

How did CC(=O)N1CCN(S(=O)(=O)c2cccc(C(=O)OCC(=O)Nc3c(Cl)cccc3C(F)(F)F)c2)CC1 do in these assays?
PAFAH2 inh: 44; PAFAH1B2 inh: inactive; PAFAH1B3 inh: inactive; PAFAH2 FP conf: 32

Results for Cc1ccc(C(=O)ONc2ccc(N=O)cc2)cc1 ?
PAFAH2 inh: 57; PAFAH1B2 inh: inactive; PME-1 primary: inactive; Fam108B inh: inactive; pPAFAH FP inh: inactive; PAFAH1B3 inh: inactive; PAFAH2 FP conf: 52

How did COc1ccc(C(=O)NCc2nnc(SCC(=O)c3ccccc3)n2C)cc1OC do in these assays?
PAFAH2 inh: inactive; PAFAH1B2 inh: inactive; PME-1 primary: inactive; Fam108B inh: inactive; pPAFAH FP inh: inactive; PAFAH1B3 inh: inactive

Results for O=C(OCC(=O)c1ccc[nH]1)c1ccc(Br)cc1 ?
PAFAH2 inh: inactive; PAFAH1B2 inh: inactive; PME-1 primary: inactive; pPAFAH FP inh: inactive; PAFAH1B3 inh: inactive

Results for COc1ccccc1NC(=O)CC1Nc2ccccc2NC1=O (stereo unspecified) ?
PAFAH2 inh: 86; PAFAH1B2 inh: inactive; PME-1 primary: inactive; Fam108B inh: inactive; pPAFAH FP inh: inactive; PAFAH1B3 inh: inactive; PAFAH2 FP conf: inactive

Results for O=C(CCS(=O)(=O)c1ccc(Br)cc1)N1CCN(c2ccc(F)cc2)CC1 ?
PAFAH2 inh: 39; PAFAH1B2 inh: inactive; PME-1 primary: inactive; Fam108B inh: inactive; pPAFAH FP inh: inactive; PAFAH1B3 inh: inactive; PAFAH2 FP conf: inactive

What do the screens show for `Cc1cc(-c2nnc(SCC(=O)Nc3ccccc3Cl)n2C)no1`?
PAFAH2 inh: inactive; PAFAH1B2 inh: inactive; PME-1 primary: inactive; Fam108B inh: inactive; pPAFAH FP inh: inactive; PAFAH1B3 inh: inactive

Results for O=C(Nc1nc2ccccc2[nH]1)C1CC1 ?
PAFAH2 inh: inactive; PAFAH1B2 inh: inactive; PME-1 primary: inactive; Fam108B inh: inactive; pPAFAH FP inh: inactive; PAFAH1B3 inh: inactive

How did O=C(COc1ccccc1)N1CCc2ccccc21 do in these assays?
PAFAH2 inh: inactive; PAFAH1B2 inh: inactive; PME-1 primary: inactive; Fam108B inh: inactive; pPAFAH FP inh: inactive; PAFAH1B3 inh: inactive

How did Cc1cc(C(=O)COC(=O)/C=C/c2cccc(F)c2)c(C)n1C do in these assays?
PAFAH2 inh: inactive; PAFAH1B2 inh: inactive; PME-1 primary: inactive; Fam108B inh: inactive; pPAFAH FP inh: inactive; PAFAH1B3 inh: inactive

How did O=C1CSC(c2cccnc2)N1c1ccc(Cl)cc1 (stereo unspecified) do in these assays?
PAFAH2 inh: inactive; PAFAH1B2 inh: inactive; PME-1 primary: inactive; Fam108B inh: inactive; pPAFAH FP inh: inactive; PAFAH1B3 inh: inactive

How did CCOC(=O)Cc1c(C)nc2c(-c3cccc(Br)c3)c[nH]n2c1=O do in these assays?
PAFAH2 inh: 33; PAFAH1B2 inh: inactive; PME-1 primary: inactive; Fam108B inh: inactive; pPAFAH FP inh: inactive; PAFAH1B3 inh: inactive; PAFAH2 FP conf: inactive

Results for CCc1c(O)nc(SCC(=O)NC(C)(C)C)n(-c2ccccc2)c1=O ?
PAFAH2 inh: inactive; PAFAH1B2 inh: inactive; PME-1 primary: inactive; Fam108B inh: inactive; pPAFAH FP inh: inactive; PAFAH1B3 inh: inactive

Results for COc1cc(/C=C/C(=O)OCC(=O)NCCC2=CCCCC2)cc(OC)c1OC ?
PAFAH2 inh: 33; PAFAH1B2 inh: inactive; pPAFAH FP inh: inactive; PAFAH1B3 inh: inactive; PAFAH2 FP conf: inactive

What do the screens show for `Cc1ccc(S(=O)(=O)N2CCOCC2)cc1NC(=O)COC(=O)c1cccc(Cl)c1Cl`?
PAFAH2 inh: 41.3; PAFAH1B2 inh: inactive; PAFAH1B3 inh: inactive; PAFAH2 FP conf: inactive

How did CCOc1ncccc1C(=O)OCC(=O)Nc1ccc(C)c(S(=O)(=O)N(C)C)c1 do in these assays?
PAFAH2 inh: 80.1; PAFAH1B2 inh: inactive; PME-1 primary: inactive; Fam108B inh: inactive; pPAFAH FP inh: inactive; PAFAH1B3 inh: inactive; PAFAH2 FP conf: 86.1
